Inconclusive results are not listed. Where a call stands in place of a potency, no number is given. The source made the active and inactive calls. The call rests on the fitted dose curve.

The experiment can be described thus: qHTS for Inhibitors of Cell Surface uPA Generation: Wild-type Protective Antigen (WT-PrAg) Counterscreen for Cherry-picked Compounds. To be noted: cells, WT protective antigen toxicity counterscreen; series mostly up to 115 µM.
`O=C1CCCc2ccccc2N1Cc1ccc(F)cc1`: the Potency result is “inactive”. For `Cc1ccc(NC(=O)CSc2nncn2N)cc1C`, the Potency entry was “inactive”.

As to `NC(=O)c1cc2c3ccccc3ccn2c1-c1ccccc1`, the Potency result is “inactive”. With `COc1cc(C(=O)N/N=C(\Cc2ncc[nH]2)c2ccccc2)cc(OC)c1OC`, the Potency entry was “inactive”. On to `Cn1nc(C(C)(C)C)c([N+](=O)[O-])c1C(=O)N1CCOCC1`, for which the Potency entry is “inactive”.

For the compound `O=C(NC(=S)Nc1c(F)cc(F)cc1Br)c1ccc2c(c1)OCCO2`, the Potency entry was “inactive”. Take `CC1(C(=O)OCC(=O)Nc2ccc(Cl)cn2)CC1(Cl)Cl` (centres undefined): the Potency entry is “inactive”. With `COc1ccc(C(CNC(=O)C(C)Oc2ccc(Br)cc2)N2CCCC2)cc1` (centres undefined), the Potency result was “inactive”.

Consider `O=C(Cn1cnc2c(OCc3ccccc3)ncnc21)NCCCN1CCCC1=O`, for which the Potency entry was “inactive”. Consider `CCNC(=S)NNC(=O)c1ccncc1`, for which the Potency entry was “inactive”.

As to `CCOc1ccc(-c2n[nH]c(=S)n2Cc2ccccc2)cc1`, the Potency result is “inactive”. Regarding `O=[N+]([O-])c1cccc(-c2noc(-c3cccs3)n2)c1`, the Potency entry is “inactive”.

As for `CC1(NC(=O)CSc2nnc(-c3c[nH]c4ccccc34)n2C2CC2)CCS(=O)(=O)C1` (centres undefined), the Potency result was “inactive”.

On to `Cc1cc2c(cc1S(=O)(=O)Nc1ccc(F)cc1)n(C)c(=O)c(=O)n2C`, for which the Potency result was “inactive”. As to `CCN(C1CCS(=O)(=O)C1)S(=O)(=O)c1ccc2ccccc2c1` (centres undefined), the Potency result is “inactive”. For `COc1cccc2c1Oc1ncccc1N(C(=O)CCC(=O)NCc1ccc(C)cc1)C2` the value was “inactive”; for `CCN(CC)c1c([N+](=O)[O-])c(=O)sc2ccccc12`, “inactive”.

For `COc1ccc(NC(=O)Nc2nnc(N3CCCCC3C)s2)cc1OC` (centres undefined), the Potency result is “inactive”.

`COc1ccc(NS(=O)(=O)c2c(C)n(C)c(=O)n(C)c2=O)cc1OC`: the Potency entry is “inactive”.
